Compounds with a hit are over-represented: about 7.8% of the library has one in this group of screens.
Lassa entry inh = qHTS for Inhibitors of binding or entry into cells for Lassa Virus | Potency, µM (top dose mostly 37.9 µM), without a hit: at the highest dose activity change, negative = inhibition, usual class: inhibitors | actives 1.2% (n = 300,000) | AID 540256, 2011 | Lassa virus pseudotype entry inhibition, cell reporter; calls by dose curve; tested in HEK293 cells; note: potency is the fitted concentration of half-maximal effect; nearly all actives have a fitted effect of over 50% in size
MARV entry inh = qHTS for inhibitors of binding or entry into cells for Marburg Virus; actives 1.8% (n = 300,000); Potency, µM (titrated, usually from 37.8 µM), for the others: top-dose activity change, negative = inhibition, most hits filed as inhibitors; Marburg virus pseudotyped entry inhibition, cell reporter; AID 540276, 2011; calls by dose curve; tested in HEK293 cells; note: potency is the fitted concentration of half-maximal effect
Vaccinia Venus = qHTS for Stage-Specific Inhibitors of Vaccinia Orthopoxvirus: Venus Reporter Primary qHTS | Vaccinia virus Venus reporter expression, fluorescence | Potency, µM (highest dose often 36.5 µM), for inactives: at the top dose activity change, negative = inhibition, most hits filed as inhibitors | actives 0.46% (n = 330,000); calls by dose curve; tested in A549 cells; note: potency is the fitted concentration of half-maximal effect; nearly all actives have a fitted effect of over 30% in size
HCV inhibitor = qHTS Assay for Inhibitors of Hepatitis C Virus (HCV); actives 3.4% (n = 340,000); Huh7.5.1 HCVcc-Cre infection, luciferase reporter, 44 h; AID 651820, 2012; Potency, µM (titrated, usually from 41.8 µM), inactives show at the top dose activity change, negative = inhibition, hits mostly inhibitors; active = well fitted inhibition curve with a large enough effect; inconclusive = small, poorly fitted or top-dose-only effect, or another doubt; inactive = no such curve, though single readings can be large or run the other way; note: potency is the fitted concentration of half-maximal effect
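HCVcc-Cre virus at an moi near 0.5 was added right after compound to cells cultured 4 h from seeding (1,000 cells/well). Luciferase activity was determined 44 h later, 15 min after substrate addition at RT.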
HCMV antiviral = qHTS Assay for inhibitors of the human cytomegalovirus (HCMV); HFF cells, HCMV-luciferase reporter, 72 h; active compounds read low; actives 4.5% (n = 410,000); activity change, negative = inhibition, % at 57.5 µM; in the data active = activity change below about -60%; inconclusive = no clear call, values can overlap the other calls; inactive = above about -39%
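Screen run at 2 compound doses on HFFs infected with reporter HCMV, MOI 1 PFU/cell. Luciferase activity from cell lysates at 72 h post infection gave inhibition relative to buffer-only and Salinomycin wells.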
VACV mCherry inh = qHTS for Stage-Specific Inhibitors of Vaccinia Orthopoxvirus: mCherry Reporter Primary qHTS; Vaccinia virus mCherry reporter infection, fluorescence; Potency, µM (series often up to 36.5 µM), for inactives: at the highest dose activity change, negative = inhibition, usual class: inhibitors; actives 0.63% (n = 310,000); calls by dose curve; tested in A549 cells; note: potency is the fitted concentration of half-maximal effect; nearly all actives have a fitted effect of over 35% in size
Active calls of the source: *; i = inactive; ? = inconclusive; / = no result given; ! = a repeat was not active; [ ] = another dose, or the depositor's remark. % is set by controls: 0 for no effect and ±100 for the full control effect.

SMILES	Lassa entry inh	MARV entry inh	Vaccinia Venus	HCV inhibitor	HCMV antiviral	VACV mCherry inh
CCC(=O)Nc1nc2ccc(NC(C)=O)cc2s1	1.2%	-8.5%	-11.7%	12.6%	51.8	-17.1%
COc1cccc(-c2cc(C(F)(F)F)n3ncc(C(=O)OC(C)C)c3n2)c1	-4.6%[46.1 µM]	?	-11.7%	/	-18.3	-19.9%
CC(=O)c1ccc(-n2cc(-c3ccc(C(C)(C)C)cc3)[n+]3c2SCCC3)cc1	?	?	-10.1%	-3.0%	-98.3*	-8.0%
COc1ccc(-c2nc3cc(NC(=O)CSc4ccc(C)cc4)ccc3o2)cc1	?	?	-13.2%	/	77.6	-20.3%
CCCC(=O)Nc1sc2c(c1C#N)CCCCC2	?	18.7%	-22.7%	?	70.8	/
COc1cccc(CNCCc2c[nH]c3ccccc23)c1OCc1ccccc1	?	?	?	10µM*	?	-29.7%
CC(C)CCCC(C)NC(=O)c1cc(S(=O)(=O)N2CCCCC2)ccc1N1CCOCC1 (stereo not given)	/	/	/	11.2µM*	-6.1	/
C[C@H]1[C@H](N=[N+]=[N-])[C@H](O)CCO[C@@H]1c1ccccc1	/	13.1%[14.2 µM]	/	/	/	/
CCCn1c(/N=C/c2cc(OC)ccc2O)nc2ccccc21	21.9%	4.6%	-17.1%	11.2%	8.8	-24.6%
COc1ccc(NC(C)=O)cc1NC(=O)c1cccn(Cc2ccccc2)c1=O	12.3%[46.1 µM]	/	-8.4%	/	0.6	-13.6%
CCOc1ccc(C(=O)Nc2cc(-c3nc4ccccc4[nH]3)ccc2C)cc1[N+](=O)[O-]	?	?	?	?	53.6	/
CC(NC(=O)c1ccccc1NC(=O)c1nsc2ccccc12)c1ccccc1 (stereo not given)	?	/	-14.2%	/	20.7	-12.4%
Clc1ccc(-c2nnc(NC3=NCCCCC3)o2)cc1	?	1.64µM*	/	?	?	/
Cc1c(CCC(=O)O)c(=O)oc2c(C)c3occ(-c4ccc(Br)cc4)c3cc12	-29.6%	-0.1%	-28.1%	8.4%	-16.0	-23.9%
CCN1CCN(C(=S)c2ccc(-c3ccccc3)cc2)CC1	/	/	/	4.4%	-80.7*	/
CCCn1c(CN(Cc2ccccc2)Cc2ccccc2)nc2c1c(=O)n(C)c(=O)n2C	-15.6%	?	-12.0%	7.94µM*	/	-27.9%
Nc1ncnc2nc(SCc3ccc(Cl)cc3Cl)[nH]c12	-22.9%	-8.7%	?	4.7%	-11.4	?
COc1ccc(-n2nc(C(=O)NCC(=O)NCc3ccc(F)cc3)c3ccccc3c2=O)cc1OC	?	?	?	12.6µM*	-17.8	-28.8%
COc1ccc(C)c2sc(NC(=O)CCS(=O)(=O)c3ccccc3)nc12	?	?	?	?	-89.2*	?
O=C(Nc1ccc(Cl)c(Cl)c1)Nc1ccc(Br)cc1F	?	?	?	?	-99.3*	?
O=C(NCc1ccc(Cl)cc1)C(=O)c1cn(CC(=O)N2CCOCC2)c2ccccc12	/	/	/	-10.7%	-86.8*	/
NC(=O)c1ccsc1NC(=O)c1ccc(S(=O)(=O)N2CCCc3ccccc32)cc1	?	?	?	11.2µM*	-70.8*	-9.2%
CCOC(=O)N[C@@]1(C(F)(F)F)C(=O)NC(C)=C1C#N	/	0.9%	/	/	/	/
O=C(C1CCCO1)N1CCN(C(=S)Nc2ccc(Cl)cc2)CC1 (stereo not given)	-10.5%	?	-17.2%	6.1%	-11.8	i
CCN(CC)CC#CCC(O)(c1ccccc1)c1ccccc1	-28.0%	?	-15.4%	?	-2.4	-2.4%
SMILES	Lassa entry inh	MARV entry inh	Vaccinia Venus	HCV inhibitor	HCMV antiviral	VACV mCherry inh
O=C(O)c1ccc(CN2CCCCC2)o1	16.3%	0.7%	-7.2%	14.2%	-68.0*	-7.2%
Cc1cc(N(C)C)c(C)cc1/C=C/c1ccnc2ccccc12	/	/	12.5%	/	/	-26.0%
CCCCN(CC)Cc1ccc(CNC(=O)Nc2ccc(Cl)cc2)o1	?	?	-10.3%	?	-17.3	i
CCOC(=O)c1noc2ncn(CC(=O)Nc3ccc(C)c(F)c3)c(=O)c12	1.3%[46.1 µM]	/	5.8%	/	-8.8	1.8%
O=C(NCc1nnc2n1CCN(Cc1ccccc1C(F)(F)F)CC2)c1ccncc1	/	/	-8.2%	/	/	i
O=C(O)CC1S/C(=N\N=C2CCCCCCC2)N(c2ccccc2)C1=O (stereo not given)	11.6%	-12.4%[46.1 µM]	-6.1%	11.2%	-103.9*	2.3%
COc1ccc(CC(=O)Nc2ccc(-c3cn4cccc(C)c4n3)cc2)cc1OC	-24.6%	?	?	10µM*	-17.2	/
COc1ccc(CNC(=O)/C=C/c2ccc3[nH]cc(CCN(C)C)c3c2)cc1	-13.6%	35.5µM*!	-10.6%	-17.1%	?	-24.7%
Cc1cc(N2CCC(C)CC2)nc(-c2ccccc2O)n1	/	/	/	?	-29.3	/
CCc1ccc2occ(CC(=O)Nc3sc4c(c3C(=O)NCCOC)CCCC4)c2c1	?	?	-5.5%	/	-15.7	0.9%
Cc1cc(-c2onc(C)c2C(=O)Nc2ccc(C(F)(F)F)cc2)no1	3.0%	0.2%[46.1 µM]	-1.9%[7.34 µM]	15.3%	0.2	i[7.34 µM]
Cc1ccccc1-c1nc(CN2CCC(C(=O)NC3CCCCC3)CC2)c(C)o1	-8.4%[46.1 µM]	15.5%[46.1 µM]	-7.9%	-4.3%	-28.5	i
CCOC(=O)C1(CCc2ccccc2)CCN(C2CCSCC2)CC1	?	10µM*	-10.3%	7.7%	-26.7	-3.0%
COCCNC(=S)N1CCN(c2nc(-c3ccc(Cl)cc3)cs2)CC1	27.8%[46.1 µM]	-21.5%[46.1 µM]	-14.7%	12.6µM*	?	?
NC(N)=N/N=C(\N=Nc1ccccc1)c1ccc(Cl)cc1	15.8µM*	?	?	?	206.9	?
COc1ccc([C@@H]2[C@@H](C(=O)N3CCOCC3)CC(=O)N2C(=O)CCc2ccccc2)cc1	/	/	/	/	-7.1	/
CC(=O)Nc1cccc(NC(=O)c2cccc(S(=O)(=O)N3CCN(Cc4ccccc4)CC3)c2)c1	8.9%	6.1%	-12.6%	?	-14.2	-18.2%
COc1cc(-c2nnc(SCC(=O)Nc3ccc(F)c(Cl)c3)o2)cc(OC)c1OC	0.1%[46.1 µM]	-5.2%[46.1 µM]	-3.3%	/	11.5	-18.1%
O=C(/C=C/c1ccccc1Cl)Nc1ccccc1	?	10µM*	-20.9%	?	130.6	i
Cn1nnc2c(N3CCN(c4ccc(F)cc4)CC3)ncnc21	?	/	-13.1%	/	-9.7	-5.0%
N#Cc1c(NC(=O)COC(=O)c2ccc(O)cc2O)sc2c1CCC2	/	/	/	7.08µM*	?	/
CN(C)CCCNc1nc2sc3c(c2c(=O)n1CCc1ccccc1)CCCCC3	?	7.08µM*	-12.5%	?	?	-10.9%
Cc1cc(N2CCN(c3cccc(C(F)(F)F)c3)CC2)n2ncnc2n1	-27.2%	-26.8%	-21.0%	8.3%	-17.3	/

High-throughput results deposited in PubChem BioAssay by National Center for Advancing Translational Sciences (NCATS).
